The supplement of paper PMC3334620
Over roughly 33,000 sequences, “E-score (-0.5 to 0.5)” has its median near -0.015; the highest 2% begin near 0.3. Only a selection was taken, and the highest values are over-represented in it overall.

Target: T1, Abf1 (UniProt P14164)
T1 sequence: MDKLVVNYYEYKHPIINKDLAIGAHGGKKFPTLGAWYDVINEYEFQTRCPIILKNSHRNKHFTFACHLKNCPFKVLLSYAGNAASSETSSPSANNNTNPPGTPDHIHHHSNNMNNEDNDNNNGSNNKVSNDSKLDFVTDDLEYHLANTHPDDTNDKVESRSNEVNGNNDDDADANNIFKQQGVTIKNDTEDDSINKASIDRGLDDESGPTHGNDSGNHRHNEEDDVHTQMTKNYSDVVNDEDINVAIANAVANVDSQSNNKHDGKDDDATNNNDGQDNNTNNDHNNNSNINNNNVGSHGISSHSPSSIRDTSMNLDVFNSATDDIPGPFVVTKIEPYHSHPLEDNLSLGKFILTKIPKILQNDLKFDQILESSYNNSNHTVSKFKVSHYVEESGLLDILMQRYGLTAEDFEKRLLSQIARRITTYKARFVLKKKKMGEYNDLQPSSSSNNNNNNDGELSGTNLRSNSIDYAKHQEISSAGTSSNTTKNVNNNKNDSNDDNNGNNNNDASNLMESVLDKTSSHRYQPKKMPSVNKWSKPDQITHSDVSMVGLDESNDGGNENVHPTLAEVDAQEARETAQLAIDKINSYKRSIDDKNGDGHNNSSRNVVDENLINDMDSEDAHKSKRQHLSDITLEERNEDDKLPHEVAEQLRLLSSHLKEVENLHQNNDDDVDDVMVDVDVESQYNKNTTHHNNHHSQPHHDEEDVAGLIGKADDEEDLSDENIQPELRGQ
Experiment: PBM E-score (8-mer binding enrichment) (E-score (-0.5 to 0.5)); higher = stronger / more preferred TF binding
Conditions: protein concentration: 200 nM; construct: GST-full length
Experimental: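 Universal 'all 10-mer' protein binding microarrays (Agilent AMADID 015681) probed with GST-tagged S. cerevisiae TFs (full-length or DBD) made by in vitro transcription/translation (PURExpress), about 100-200 nM. Bound TF was detected with fluorescent anti-GST. Each ungapped 8-mer (which stands for itself and its reverse complement) is scored by the PBM enrichment score (E-score), a modified Wilcoxon-Mann-Whitney statistic from -0.5 to +0.5, computed with the Universal PBM Analysis Suite. Scale: above 0.35 generally sequence-specific binding.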

Row | Sequence | PBM E-score
1 | CGTGACAA | 0.375
2 | GTCATCAA | 0.31
3 | AGTGACAG | 0.292
4 | GACCAAAA | 0.183
5 | ATATCACA | 0.282
6 | CGACGATC | 0.298
7 | CACGGACA | 0.162
8 | GAAACCGC | -0.15
9 | TGGCTTAA | 0.115
10 | ATTACGTA | 0.372
11 | AGTCACTG | 0.0546
12 | TCATTCGA | 0.129
13 | ATTCTGTG | 0.00625
14 | GAGAGGCA | -0.176
15 | AGACGAAC | 0.24
16 | ATAGTGAC | 0.35
17 | GTCGTAGA | 0.278
18 | CCGTACAG | 0.21
19 | CGTCGTTC | 0.313
20 | TGCCTCAA | -0.124
21 | AATATCGC | 0.283
22 | TACGACAA | 0.298
23 | TAGCGAAA | -0.00307
24 | CATCGTAA | 0.106
25 | ACCGATAT | 0.0499

Row | Sequence | PBM E-score
26 | CGTCCAGC | -0.0241
27 | CCGTAAGC | 0.0521
28 | TCGAGCAA | 0.1
29 | ATGATAGA | 0.103
30 | AATTAATT | 0.00666
31 | CTATATAC | 0.364
32 | TGAATTCA | 0.171
33 | AATCGTGC | 0.311
34 | GCATCCGA | -0.146
35 | GGTCATAC | -0.0499
36 | AAAATCCC | -0.0966
37 | AGTGGTTA | 0.0354
38 | CACGATCG | 0.339
39 | TACGATAA | 0.179
40 | AGATATCC | 0.232
41 | CACGACGC | 0.172
42 | TACACTAA | 0.114
43 | AAAATCAG | 0.193
44 | CTGAATCA | -0.0743
45 | GGCGTGCA | -0.0867
46 | AAAGCCTT | -0.219
47 | CTGTCACA | 0.138
48 | ACCCGTAC | 0.299
49 | TCGATAAA | 0.207
50 | AAAGTGCG | -0.105

Row | Sequence | PBM E-score
51 | TCACTACA | 0.344
52 | CAACGATA | 0.25
53 | CGTATATC | 0.255
54 | CGACGGTA | 0.322
55 | ACACGACT | 0.0619
56 | CTGGGTAA | -0.0825
57 | AACCAGAA | 0.0884
58 | CCGTAGAA | 0.298
59 | AGGTGATA | 0.357
60 | ATATAAAC | 0.0743
61 | CTTGCATA | 0.0552
62 | ACCGACAA | 0.115
63 | ATAATTAT | 0.303
64 | CCGTGTGA | 0.301
65 | CACTAATA | 0.255
66 | GGTCATTA | 0.134
67 | CCCATTTA | -0.0213
68 | AGCGTCAC | -0.00719
69 | ATGATGAG | 0.141
70 | ATACGATC | 0.307
71 | ACATATCG | 0.118
72 | CCTCTGAG | -0.215
73 | TTATTAAA | 0.116
74 | ACGACAGG | 0.05
75 | GACCTGGC | -0.0415

Row | Sequence | PBM E-score
76 | AGTGACAC | 0.382
77 | AGTACCGG | -0.202
78 | GACGAAGA | 0.253
79 | ATTTAGCA | 0.193
80 | CTCCCGGA | -0.117
81 | CTACGACA | 0.263
82 | CCCTCTAA | -0.23
83 | ATCGTCAG | 0.154
84 | ATGACTAA | 0.146
85 | CCTCCCAC | -0.188
86 | ACTCGGAG | -0.00102
87 | ATGTCAAG | -0.0386
88 | CGGCCGAG | 0.0212
89 | AATAATTA | 0.2
90 | GATCGCTA | 0.157
91 | ACGACGAT | 0.315
92 | TGATGTAA | 0.145
93 | CAACGTTC | -0.145
94 | CCTCCGCC | -0.059
95 | CGTATTTA | 0.335
96 | TCCGGCGA | 0.069
97 | CCTGTCTC | -0.123
98 | GGAGATGA | 0.16
99 | AATCGTAT | 0.297
100 | AATCATCT | 0.184

Row | Sequence | PBM E-score
101 | GATGCCAC | 0.049
102 | CCGTATAA | 0.418
103 | ACGCGCCT | -0.0785
104 | ACGTCACT | 0.39
105 | CTCGACAA | -0.0758
106 | ATCGTTTG | 0.298
107 | GATCGCGC | 0.121
108 | GTGTACGA | 0.337
109 | CGACATCC | 0.121
110 | GACGACGA | 0.251
111 | GGTGACAC | 0.238
112 | CATAAGGC | 0.16
113 | ACTCGTCT | 0.0807
114 | CGAGGATA | 0.0582
115 | GGGCTCTA | -0.22
116 | CACGAAAG | 0.272
117 | ACAGCTAG | -0.181
118 | ACCAAAAC | 0.0329
119 | CTTACGTA | 0.212
120 | ACGAAAAG | 0.218
121 | ATTCGTGA | 0.15
122 | CGTATAAA | 0.417
123 | AATGACAG | 0.16
124 | AAGATCGT | 0.332
125 | ATATAAAT | 0.3

Row | Sequence | PBM E-score
126 | ACATGATG | 0.119
127 | CGATGATA | 0.305
128 | TTCACGAA | 0.267
129 | ATACCGGC | 0.0536
130 | CTATGTCC | -0.022
131 | TGTGATAA | 0.297
132 | ACTCGTTG | -0.00197
133 | ACCACCTA | -0.168
134 | TCGTGAAA | 0.205
135 | CCACGATA | 0.143
136 | GATCTTGC | 0.0639
137 | AAGTGAGA | 0.0815
138 | CATGATCA | 0.33
139 | TAGTGTCA | 0.117
140 | AACACTAC | -0.0369
141 | GCTTGCGA | 0.0664
142 | ACGTACGG | 0.328
143 | AATTGAAG | -0.0559
144 | CATCACAA | 0.0688
145 | GCGAACAA | 0.0737
146 | CCGACTAC | -0.119
147 | TCGACAAA | -0.0435
148 | AGTACGAG | 0.00494
149 | CCGCGCAC | -0.209
150 | TGTGTGAA | -0.234

Row | Sequence | PBM E-score
151 | AGCTTGAA | -0.106
152 | AGATGACT | -0.0855
153 | AGTGACTA | 0.324
154 | ACTGATAT | 0.108
155 | CCTCCAGC | -0.322
156 | GATCCTCA | 0.019
157 | GGGGACGA | 0.135
158 | CATTCGTC | 0.222
159 | CATCACTC | 0.385
160 | AATTCGTA | 0.307
161 | CGCATATC | 0.239
162 | CGTGACAC | 0.252
163 | CCGGGTTC | -0.167
164 | GTGGTATA | -0.0621
165 | ATTGATAG | -0.0465
166 | CAATGCGG | -0.281
167 | ACATACGT | 0.033
168 | CTCTCACC | -0.0855
169 | AGATAAGG | 0.00618
170 | TCTCGAGA | 0.302
171 | CAGCGATA | 0.16
172 | ATAAGTGC | 0.0214
